What all share (experiment): DAPPL (digital affinity profiling via proximity ligation, sequencing); 10 mM Tris-HCl pH 7.5, 50 mM NaCl, 1 mM DTT, 4% glycerol, room temperature, 30 min; GST-TFs on glutathione beads, 16-mer random dsDNA library, 0.1% formaldehyde crosslink after washing; high values mean tight binding
Details in all cases: protein: recombinant; tags: N-terminal GST; dsDNA, one strand shown

The target of one experiment is T1, FLI1 (Homo sapiens, UniProt Q01543 1-452).
T1 sequence: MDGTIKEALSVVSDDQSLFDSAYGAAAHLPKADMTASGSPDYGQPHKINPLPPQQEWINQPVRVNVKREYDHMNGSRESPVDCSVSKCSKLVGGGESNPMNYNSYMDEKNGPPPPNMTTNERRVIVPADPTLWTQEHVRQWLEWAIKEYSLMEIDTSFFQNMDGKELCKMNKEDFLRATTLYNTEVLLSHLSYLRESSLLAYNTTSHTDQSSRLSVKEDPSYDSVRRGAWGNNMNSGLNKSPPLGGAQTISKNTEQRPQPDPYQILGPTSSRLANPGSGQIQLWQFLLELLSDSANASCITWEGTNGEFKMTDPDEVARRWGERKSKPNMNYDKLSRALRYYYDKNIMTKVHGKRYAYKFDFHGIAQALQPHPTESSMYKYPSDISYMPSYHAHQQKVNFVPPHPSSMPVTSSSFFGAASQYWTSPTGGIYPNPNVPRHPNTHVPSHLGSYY
The procedure, abridged: (§1)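 Beads coated with glutathione captured GST-fused human transcription factors that had been expressed in yeast, and the factors were then given DNA barcodes and pooled with a tag-only sample. The pools were incubated with 200 nmole of a random double-stranded 16-mer DNA library in Tris/NaCl/DTT/glycerol buffer for 30 min at room temperature, washed, crosslinked with 0.1% formaldehyde and proximity-ligated with BsaI/T4 ligase at 37 °C for 1 h. PCR amplification and Illumina NextSeq500 sequencing came last. Binding signal is each hexamer's read frequency for a factor divided by its frequency for the tag-only sample.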

The next experiment has as its target T2, ELK1 (Homo sapiens, UniProt P19419 1-428).
T2 sequence: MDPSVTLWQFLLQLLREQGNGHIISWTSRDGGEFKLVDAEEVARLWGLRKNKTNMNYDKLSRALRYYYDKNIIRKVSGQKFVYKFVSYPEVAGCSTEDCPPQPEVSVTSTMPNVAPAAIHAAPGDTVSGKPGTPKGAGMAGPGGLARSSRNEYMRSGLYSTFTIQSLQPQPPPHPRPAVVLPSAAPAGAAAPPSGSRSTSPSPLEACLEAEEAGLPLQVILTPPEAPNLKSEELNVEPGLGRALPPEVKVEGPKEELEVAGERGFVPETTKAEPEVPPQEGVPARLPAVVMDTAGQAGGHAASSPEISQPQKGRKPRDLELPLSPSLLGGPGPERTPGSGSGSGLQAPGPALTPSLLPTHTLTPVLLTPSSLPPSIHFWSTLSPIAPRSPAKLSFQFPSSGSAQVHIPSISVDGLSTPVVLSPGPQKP
The procedure, abridged:
as §1

The next experiment deals with T3, GABPA (Homo sapiens, UniProt Q06546 1-454).
T3 sequence: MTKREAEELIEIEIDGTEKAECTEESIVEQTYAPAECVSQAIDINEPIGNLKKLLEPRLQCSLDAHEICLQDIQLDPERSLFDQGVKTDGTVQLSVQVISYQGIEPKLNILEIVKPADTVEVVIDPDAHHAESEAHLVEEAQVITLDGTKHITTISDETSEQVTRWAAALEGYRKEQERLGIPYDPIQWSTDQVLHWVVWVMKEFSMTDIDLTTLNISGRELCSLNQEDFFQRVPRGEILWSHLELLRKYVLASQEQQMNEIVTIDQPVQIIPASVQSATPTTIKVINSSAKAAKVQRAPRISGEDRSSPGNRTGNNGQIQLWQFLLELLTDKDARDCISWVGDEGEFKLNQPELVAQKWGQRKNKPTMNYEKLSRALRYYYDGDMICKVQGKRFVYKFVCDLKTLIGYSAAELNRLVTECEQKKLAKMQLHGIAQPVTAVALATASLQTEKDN
The procedure, abridged: as §1

The next experiment addresses T4, ERG (Homo sapiens, UniProt P11308 1-479).
T4 sequence: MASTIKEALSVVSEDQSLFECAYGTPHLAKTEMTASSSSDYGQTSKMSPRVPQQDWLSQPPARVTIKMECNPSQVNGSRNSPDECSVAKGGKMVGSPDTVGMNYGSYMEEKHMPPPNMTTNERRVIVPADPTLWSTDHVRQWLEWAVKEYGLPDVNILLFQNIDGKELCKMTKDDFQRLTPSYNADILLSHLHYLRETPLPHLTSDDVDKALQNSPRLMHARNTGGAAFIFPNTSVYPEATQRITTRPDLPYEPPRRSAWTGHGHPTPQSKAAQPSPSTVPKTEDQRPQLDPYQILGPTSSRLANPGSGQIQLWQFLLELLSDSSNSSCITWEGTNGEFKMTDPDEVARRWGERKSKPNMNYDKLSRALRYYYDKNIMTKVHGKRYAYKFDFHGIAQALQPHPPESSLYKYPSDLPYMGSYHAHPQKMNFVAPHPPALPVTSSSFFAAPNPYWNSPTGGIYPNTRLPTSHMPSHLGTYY
The procedure, abridged:
as §1

The target in a further experiment is ELF1 (Homo sapiens, UniProt P32519 1-619). The procedure, abridged:
as §1

Another experiment has as its target T5, EHF (Homo sapiens, UniProt Q9NZC4 1-300).
T5 sequence: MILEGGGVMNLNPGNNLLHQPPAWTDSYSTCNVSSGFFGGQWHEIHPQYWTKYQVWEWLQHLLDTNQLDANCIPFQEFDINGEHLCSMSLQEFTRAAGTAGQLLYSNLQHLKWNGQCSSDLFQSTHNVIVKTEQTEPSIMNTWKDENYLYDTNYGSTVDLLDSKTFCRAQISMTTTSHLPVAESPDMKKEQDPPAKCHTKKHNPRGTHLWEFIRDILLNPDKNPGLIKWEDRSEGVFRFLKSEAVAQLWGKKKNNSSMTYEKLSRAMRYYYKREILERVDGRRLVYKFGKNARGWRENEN
The method, boiled down: as §1

Another experiment addresses SPI1 (Homo sapiens, UniProt P17947 1-270). The procedure, abridged: as §1
Another experiment deals with SPIB (Homo sapiens, UniProt Q01892 1-262). The procedure, abridged: as §1
Another experiment has as its target T6, ELK3 (Homo sapiens, UniProt P41970 1-407).
T6 sequence: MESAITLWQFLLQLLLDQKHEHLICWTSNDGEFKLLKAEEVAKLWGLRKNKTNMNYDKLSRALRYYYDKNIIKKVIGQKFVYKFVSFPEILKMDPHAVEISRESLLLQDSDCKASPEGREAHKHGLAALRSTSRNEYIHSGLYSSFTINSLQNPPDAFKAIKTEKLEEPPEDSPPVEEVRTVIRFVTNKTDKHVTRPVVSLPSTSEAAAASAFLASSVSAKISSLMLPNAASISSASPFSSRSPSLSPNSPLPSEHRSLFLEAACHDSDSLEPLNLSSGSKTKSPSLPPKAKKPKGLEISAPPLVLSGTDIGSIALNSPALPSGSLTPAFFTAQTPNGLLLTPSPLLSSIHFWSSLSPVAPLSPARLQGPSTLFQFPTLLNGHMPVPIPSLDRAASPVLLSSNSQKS
The method, boiled down: as §1

Sequence of ELF1 (P32519 whole entry): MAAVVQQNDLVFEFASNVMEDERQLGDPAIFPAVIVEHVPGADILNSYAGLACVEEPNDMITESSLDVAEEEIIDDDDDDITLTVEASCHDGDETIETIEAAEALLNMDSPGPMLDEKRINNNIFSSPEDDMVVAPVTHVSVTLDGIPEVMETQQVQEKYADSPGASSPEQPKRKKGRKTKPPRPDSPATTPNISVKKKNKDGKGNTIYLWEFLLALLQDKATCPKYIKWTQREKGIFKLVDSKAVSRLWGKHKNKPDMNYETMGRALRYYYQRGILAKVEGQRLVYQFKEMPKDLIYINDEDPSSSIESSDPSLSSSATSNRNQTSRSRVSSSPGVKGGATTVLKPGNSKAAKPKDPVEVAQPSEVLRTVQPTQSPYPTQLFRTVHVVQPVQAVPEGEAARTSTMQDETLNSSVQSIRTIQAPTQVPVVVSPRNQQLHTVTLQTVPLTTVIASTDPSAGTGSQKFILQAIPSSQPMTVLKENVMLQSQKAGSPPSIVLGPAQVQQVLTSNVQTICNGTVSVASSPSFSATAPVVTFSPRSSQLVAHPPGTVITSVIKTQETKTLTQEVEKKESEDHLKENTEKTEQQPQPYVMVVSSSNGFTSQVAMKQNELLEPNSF
Sequence of SPIB (Q01892 whole entry): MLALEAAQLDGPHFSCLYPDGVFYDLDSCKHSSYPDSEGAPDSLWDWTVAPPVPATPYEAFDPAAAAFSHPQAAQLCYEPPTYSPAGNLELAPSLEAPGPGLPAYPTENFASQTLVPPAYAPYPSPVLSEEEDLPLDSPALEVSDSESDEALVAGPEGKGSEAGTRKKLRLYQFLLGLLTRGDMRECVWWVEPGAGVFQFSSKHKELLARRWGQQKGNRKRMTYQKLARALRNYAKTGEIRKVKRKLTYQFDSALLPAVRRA

Turning to ATACCC, the binding signal in the experiment with FLI1 is 1.18 fold enrichment (6-mer frequency, TF over GST control); with ELK1, 1.17 fold enrichment (6-mer frequency, TF over GST control); in the experiment with GABPA, 1.19 fold enrichment (6-mer frequency, TF over GST control); with ERG, 1.19 fold enrichment (6-mer frequency, TF over GST control); in the experiment with ELF1 it was 1.2 fold enrichment (6-mer frequency, TF over GST control); with EHF, 1.21 fold enrichment (6-mer frequency, TF over GST control). The binding signal was 1.13 fold enrichment (6-mer frequency, TF over GST control) in the experiment with SPI1; 1.14 fold enrichment (6-mer frequency, TF over GST control) with SPIB; 1.13 fold enrichment (6-mer frequency, TF over GST control) with ELK3.
For the sequence CTTCAA, the binding signal with FLI1 is 1.44 fold enrichment (6-mer frequency, TF over GST control); in the experiment with ELK1 it was 1.35 fold enrichment (6-mer frequency, TF over GST control); with GABPA it was 1.35 fold enrichment (6-mer frequency, TF over GST control); in the experiment with ERG it was 1.28 fold enrichment (6-mer frequency, TF over GST control); in the experiment with ELF1, 1.4 fold enrichment (6-mer frequency, TF over GST control); with EHF, 1.26 fold enrichment (6-mer frequency, TF over GST control). The binding signal was 1.27 fold enrichment (6-mer frequency, TF over GST control) with SPI1; 1.4 fold enrichment (6-mer frequency, TF over GST control) in the experiment with SPIB; 1.13 fold enrichment (6-mer frequency, TF over GST control) with ELK3.
Take CTACGC: the binding signal with FLI1 was 1.71 fold enrichment (6-mer frequency, TF over GST control); with ELK1, 1.59 fold enrichment (6-mer frequency, TF over GST control); with GABPA it was 1.56 fold enrichment (6-mer frequency, TF over GST control); in the experiment with ERG, 1.47 fold enrichment (6-mer frequency, TF over GST control); with ELF1 it was 1.55 fold enrichment (6-mer frequency, TF over GST control); with EHF, 1.56 fold enrichment (6-mer frequency, TF over GST control). Further, the binding signal is 1.59 fold enrichment (6-mer frequency, TF over GST control) with SPI1; 1.6 fold enrichment (6-mer frequency, TF over GST control) in the experiment with SPIB; 1.56 fold enrichment (6-mer frequency, TF over GST control) with ELK3.
As for AACTGC, the binding signal was 1.34 fold enrichment (6-mer frequency, TF over GST control) with FLI1; 1.47 fold enrichment (6-mer frequency, TF over GST control) with ELK1; 1.32 fold enrichment (6-mer frequency, TF over GST control) in the experiment with GABPA; 1.32 fold enrichment (6-mer frequency, TF over GST control) in the experiment with ERG; 1.42 fold enrichment (6-mer frequency, TF over GST control) in the experiment with ELF1; 1.33 fold enrichment (6-mer frequency, TF over GST control) in the experiment with EHF. Moreover, the binding signal is 1.45 fold enrichment (6-mer frequency, TF over GST control) with SPI1; 1.41 fold enrichment (6-mer frequency, TF over GST control) with SPIB; 1.25 fold enrichment (6-mer frequency, TF over GST control) with ELK3.
As to AACAAC, the binding signal in the experiment with FLI1 is 1.24 fold enrichment (6-mer frequency, TF over GST control); with ELK1 it was 1.31 fold enrichment (6-mer frequency, TF over GST control); with GABPA it was 1.24 fold enrichment (6-mer frequency, TF over GST control); with ERG it was 1.29 fold enrichment (6-mer frequency, TF over GST control); with ELF1 it was 1.3 fold enrichment (6-mer frequency, TF over GST control); with EHF, 1.29 fold enrichment (6-mer frequency, TF over GST control). For the same sequence, the binding signal in the experiment with SPI1 is 1.3 fold enrichment (6-mer frequency, TF over GST control); in the experiment with SPIB, 1.23 fold enrichment (6-mer frequency, TF over GST control); in the experiment with ELK3 it was 1.34 fold enrichment (6-mer frequency, TF over GST control).
With ATTTGG, the binding signal was 1.44 fold enrichment (6-mer frequency, TF over GST control) with FLI1; 1.33 fold enrichment (6-mer frequency, TF over GST control) with ELK1; 1.39 fold enrichment (6-mer frequency, TF over GST control) with GABPA; 1.36 fold enrichment (6-mer frequency, TF over GST control) with ERG; 1.36 fold enrichment (6-mer frequency, TF over GST control) with ELF1; 1.35 fold enrichment (6-mer frequency, TF over GST control) with EHF. Also, the binding signal is 1.38 fold enrichment (6-mer frequency, TF over GST control) with SPI1; 1.32 fold enrichment (6-mer frequency, TF over GST control) in the experiment with SPIB; 1.33 fold enrichment (6-mer frequency, TF over GST control) with ELK3.
For the sequence TTATCT, the binding signal with FLI1 was 1.37 fold enrichment (6-mer frequency, TF over GST control); with ELK1, 1.2 fold enrichment (6-mer frequency, TF over GST control); with GABPA, 1.41 fold enrichment (6-mer frequency, TF over GST control); with ERG, 1.15 fold enrichment (6-mer frequency, TF over GST control); in the experiment with ELF1, 1.31 fold enrichment (6-mer frequency, TF over GST control); with EHF it was 1.3 fold enrichment (6-mer frequency, TF over GST control). The binding signal with SPI1 is 1.31 fold enrichment (6-mer frequency, TF over GST control); with SPIB, 1.34 fold enrichment (6-mer frequency, TF over GST control); with ELK3, 1.36 fold enrichment (6-mer frequency, TF over GST control).
On to ATAAAA, for which the binding signal in the experiment with FLI1 is 1.09 fold enrichment (6-mer frequency, TF over GST control); in the experiment with ELK1, 1.15 fold enrichment (6-mer frequency, TF over GST control); in the experiment with GABPA, 1.1 fold enrichment (6-mer frequency, TF over GST control); with ERG, 1.09 fold enrichment (6-mer frequency, TF over GST control); with ELF1, 1.12 fold enrichment (6-mer frequency, TF over GST control); in the experiment with EHF it was 1.1 fold enrichment (6-mer frequency, TF over GST control). Also, the binding signal was 1.17 fold enrichment (6-mer frequency, TF over GST control) in the experiment with SPI1; 1.21 fold enrichment (6-mer frequency, TF over GST control) with SPIB; 1.12 fold enrichment (6-mer frequency, TF over GST control) with ELK3.

(Values after publication PMC7862700, “An all-to-all approach to the identification of sequence-specific readers for epigenetic DNA modifications on cytosine”.)
